According to PubChem BioAssay (NCATS):
Records with an inconclusive call do not appear. The source made the active and inactive calls. Calls follow the shape of the dose curve; as a rule, active = well fitted curve in the direction sought with a large enough effect; inconclusive = small, poorly fitted or top-dose-only effect, or another doubt; inactive = no such curve, though single readings can be large; an effect the other way counts as inactive or inconclusive.

How the values were obtained:
[1] = Cellular Toxicity (caspase-3) Mesangial (AID 660); conditions: mesangial cells, normalized: DMSO 0%, 100 µM tamoxifen 100%; at 91.7 µM (top of the series);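 also: combined caspase 3 and 7 activity read by Caspase-Glo luminescence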
How it was run: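 Concentration-response qHTS: compound-induced rise in caspase 3/7 luminescence in human mesangial cells after 16 h, normalized to DMSO and 100 uM tamoxifen controls.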

[2] = Cellular Toxicity (caspase-3) H-4-II-E (AID 663); conditions: H-4-II-E rat hepatoma, scaled: DMSO 0%, 100 µM tamoxifen 100%; at 92.2 µM (top of the series);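 also: cells exposed to compound for 16 hr before readout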
How it was run: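 Rat hepatoma H-4-II-E cells (1500/well) plated 5 hr, then exposed to compound titrations for 16 hr at 37 °C. Caspase-Glo 3/7 luminescence read after 20 min at RT; data normalized to DMSO and 100 uM tamoxifen, AC50 from Hill fits.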

[3] = Cellular Toxicity (caspase-3) Hek293 (AID 664); conditions: HEK293 caspase-3 activation, DMSO = 0%, 100 µM tamoxifen = 100%; at 92.2 µM (top of the series);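 also: cells exposed to compound for 16 h at 37 °C before readout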
How it was run: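 Activation of caspase-3/7 is measured as increased luminescence from cleaved peptide-aminoluciferin substrate in HEK293 cells treated 16 hours at 37 °C. AC50 values come from Hill-equation fits of concentration-response data.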

[4] = Cellular Toxicity (caspase-3) N2a (AID 665);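 also: compound exposure lasted 16 h at 37 °C before readout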
How it was run: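 Plated mouse neuroblastoma N2a cells received titrated compounds for 16 h in complete medium. Caspase activity was then detected with a peptide-aminoluciferin luminescent reagent.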

[5] = Cellular Toxicity (caspase-3) NIH 3T3 (AID 666);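 also: caspase signal read after 16 h compound exposure; 0% = DMSO basal and 100% = 100 µM tamoxifen stimulation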
How it was run: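 Concentration-response qHTS in NIH 3T3 mouse fibroblasts scores caspase-3/7 activation as rising luminescence after 16 hr compound exposure. Signals are scaled between DMSO-only and 100 uM tamoxifen.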

[6] = Cellular Toxicity (caspase-3) Renal Proximal Tubule (AID 667); conditions: Potency: caspase-3 activation;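 also: cells exposed to compound for 16 hours at 37 °C before detection; 0% = DMSO basal and 100% = 10 µM staurosporine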
How it was run: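 AC50 derived by standard Hill fit of concentration-response data, normalized between DMSO basal and 10 uM staurosporine as 100% stimulation. Cells: primary rat kidney proximal tubule, 16 h treatment at 37 °C.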

[7] = target: Cytochrome P450 3A4 (Homo sapiens) (UniProt P08684); test: qHTS Assay for Inhibitors and Substrates of Cytochrome P450 3A4 (AID 884); also: % is scaled to controls: 0 for no effect and ±100 for the full control effect; nearly all actives have a fitted effect of over 50% in size
How it was run: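 20 nM human CYP3A4 with 25 uM Luciferin-PPXE (at KM) in 200 mM KPO4, preincubated 10 min with compound; NADPH regeneration started a 60 min RT reaction. Luciferin detected by luminescence, normalized to 57 uM ketoconazole as full inhibition.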

[8] = MultiTox-Fluor Cytotoxicity Assay - LYMP1-001 - Dead Cells (AID 946)
How it was run: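 Cytotoxicity as increased dead-cell protease fluorescence (bis-AAF-R110, 485/520 nm), read 60 min after MultiTox-Fluor reagent. Human lymphoblastoid line exposed 16 h; Hill-fitted AC50, with DMSO as 0% and 15 uM tetraoctylammonium bromide as 100%.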

[9] = MultiTox-Fluor Cytotoxicity Assay - LYMP1-001 - Live Cells (AID 947);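 also: 0% = DMSO only and full inhibition = tetraoctylammonium bromide control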
[10] = Cell Viability - LYMP1-002 - Assay at 16 hr (AID 948);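 also: 0% = DMSO alone and full effect = 92 µM tetraoctylammonium bromide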
How it was run: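 Seed 2500 LYMP1-002 cells per well in complete medium and hold 5 hr at 37 C. Add compound across a concentration series and incubate 16 hr at 37 C. Add CellTiter-Glo, wait 30 min at room temperature, read luminescence.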

[11] = MultiTox-Fluor Cytotoxicity Assay - LYMP1-002 - Live Cells (AID 955); also: % is scaled to controls: 0 for no effect and ±100 for the full control effect
How it was run: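 Cytotoxicity in the human lymphoblastoid line LYMP1-002 is measured as loss of live-cell protease activity after 16 h treatment in complete culture medium. AC50 is derived from Hill-equation fits of qHTS concentration-response data.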

[12] = MultiTox-Fluor Cytotoxicity Assay - LYMP1-002 - Dead Cells (AID 960); also: nearly all actives have a fitted effect of over 60% in size
How it was run: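 Acute cytotoxicity in a human lymphoblastoid line is scored as rising dead-cell protease signal after 16 hr exposure at 37 C, measured fluorometrically (485/520).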

[13] = MultiTox-Fluor Cytotoxicity Assay - LYMP1-003 - Dead Cells (AID 961); also: nearly all actives have a fitted effect of over 70% in size
How it was run: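 Dead-cell protease release, detected as bis-AAF-R110 fluorescence at 485/520 nm, was measured in LYMP1-003 cells after 16 h compound treatment at 37 C. AC50 values came from Hill-modeled qHTS curves normalized to DMSO (0%) and 15 uM tetraoctylammonium bromide (100%).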

[14] = MultiTox-Fluor Cytotoxicity Assay - LYMP1-003 - Live Cells (AID 962);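 also: 0% = DMSO only and full loss = 92 µM tetraoctylammonium bromide; cytotoxic hits lower the live-cell protease signal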
How it was run: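 Cells plated at 2500 per well and incubated 5 hr; compounds added and incubated 16 hr at 37 C; MultiTox-Fluor reagent added for 60 min at room temperature; fluorescence of liberated AFC measured at 405/510 nm.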

[15] = Cell Viability - LYMP1-003 - Assay at 24 hr (AID 963);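 also: plate controls were DMSO only for no effect and tetraoctylammonium bromide positive control for full effect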
How it was run: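 Acute toxicity in LYMP1-003 lymphoblastoid cells: 24 hr compound treatment at 37 C, ATP measured with CellTiter-Glo after 30 min at room temperature. AC50 derived by fitting the Hill equation to qHTS titrations.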

[16] = Cell Viability - LYMP1-003 - Assay at 40 hr (AID 964); also: % is scaled to controls: 0 for no effect and ±100 for the full control effect; nearly all actives have a fitted effect of over 60% in size
How it was run: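 This qHTS cytotoxicity screen treats human lymphoblastoid cells (LYMP1-003) with compounds for 40 hr and quantifies cellular ATP via luciferase luminescence.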

[17] = Cell Viability - LYMP2-003 (AID 965);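 also: cells exposed to compounds for 24 h before reading; 0% = DMSO only and full effect = 92 µM tetraoctylammonium bromide; nearly all actives have a fitted effect of over 50% in size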
How it was run: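 Seed 2500 lymphoblastoid cells/well; incubate 5 hr, 37 C; add compounds; incubate 24 hr, 37 C; add CellTiter-Glo, 30 min RT; read luminescence. AC50 from Hill fit.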

[18] = Cell Viability - LYMP2-001 (AID 921);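 also: cells exposed to compound for 24 h at 37 °C; 0% = DMSO only and full inhibition = tetraoctylammonium bromide control wells; nearly all actives have a fitted effect of over 70% in size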
How it was run: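 Steps: seed 2500 lymphoblastoid cells/well; 5 hr, 37 C; add compound; 24 hr, 37 C; CellTiter-Glo reagent, 30 min room temperature; read luminescence. Concentration-response modeled by Hill equation for AC50.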

Sequence of Cytochrome P450 3A4 (Homo sapiens) (P08684 whole entry, looked up): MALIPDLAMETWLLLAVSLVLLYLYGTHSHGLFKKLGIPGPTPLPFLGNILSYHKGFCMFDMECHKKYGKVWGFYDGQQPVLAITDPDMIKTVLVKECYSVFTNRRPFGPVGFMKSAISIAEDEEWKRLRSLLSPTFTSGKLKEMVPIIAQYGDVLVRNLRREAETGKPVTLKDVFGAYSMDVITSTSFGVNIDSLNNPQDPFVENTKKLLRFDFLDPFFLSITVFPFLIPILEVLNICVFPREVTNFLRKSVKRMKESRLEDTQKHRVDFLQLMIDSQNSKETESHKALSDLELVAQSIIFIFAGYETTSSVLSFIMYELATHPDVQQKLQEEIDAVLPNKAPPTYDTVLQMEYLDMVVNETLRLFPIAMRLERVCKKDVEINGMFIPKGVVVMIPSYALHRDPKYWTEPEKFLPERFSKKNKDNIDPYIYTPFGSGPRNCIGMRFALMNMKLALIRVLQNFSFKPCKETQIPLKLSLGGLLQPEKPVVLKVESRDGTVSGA

CCC=O
inactive: caspase-3 activation [1] -0.374% | caspase-3 activation [2] 0.94% | caspase-3 activation [3] 1.43% | outcome [4] | outcome [5] | Potency [6] | Potency [7] | outcome [8] | outcome [9] | outcome [10] | outcome [11] | outcome [12] | Potency [13] | Potency [14] | Potency [15] | Potency [16] | Potency [17]

Nc1cccc([N+](=O)[O-])c1
inactive: caspase-3 activation [1] -0.828% | caspase-3 activation [2] 0.491% | caspase-3 activation [3] 0.377% | outcome [4] | outcome [5] | Potency [6] | Potency [7] | outcome [8] | outcome [9] | outcome [10] | outcome [11] | outcome [12] | Potency [13] | Potency [14] | Potency [15] | Potency [16] | Potency [17]

Cc1c(N)cccc1N
inactive: caspase-3 activation [1] -0.29% | caspase-3 activation [2] 0.28% | caspase-3 activation [3] 0.0499% | outcome [4] | outcome [5] | Potency [6] | Potency [18] | outcome [8] | outcome [9] | outcome [10] | outcome [12] | Potency [13] | Potency [14] | Potency [15] | Potency [16] | Potency [17]

CC(=O)c1nccs1
inactive: caspase-3 activation [1] 0.103% | caspase-3 activation [2] 1.15% | caspase-3 activation [3] 4.27% | outcome [4] | outcome [5] | Potency [6] | Potency [7] | Potency [18] | outcome [8] | outcome [9] | outcome [10] | outcome [12] | Potency [13] | Potency [14] | Potency [15] | Potency [16] | Potency [17]

C/C=C(/C)C#N
inactive: caspase-3 activation [1] -0.503% | caspase-3 activation [2] 0.589% | caspase-3 activation [3] 0.51% | outcome [4] | outcome [5] | Potency [6] | Potency [7] | Potency [18] | outcome [8] | outcome [9] | outcome [10] | outcome [12] | Potency [13] | Potency [14] | Potency [16] | Potency [17]

C=CCn1c(=O)n(CC=C)c(=O)n(CC=C)c1=O
inactive: caspase-3 activation [1] -1.07% | caspase-3 activation [2] 0.22% | caspase-3 activation [3] -1.6% | outcome [4] | outcome [5] | Potency [6] | Potency [18] | outcome [8] | outcome [9] | outcome [10] | outcome [11] | outcome [12] | Potency [13] | Potency [14] | Potency [15] | Potency [16] | Potency [17]

ICCc1ccccc1
inactive: caspase-3 activation [1] 0.262% | caspase-3 activation [2] 0.877% | caspase-3 activation [3] 3.13% | outcome [4] | outcome [5] | Potency [6] | Potency [7] | Potency [18] | outcome [8] | outcome [9] | outcome [10] | outcome [12] | Potency [13] | Potency [15] | Potency [16] | Potency [17]

COc1ccccc1[N+](=O)[O-]
inactive: caspase-3 activation [1] -1.05% | caspase-3 activation [2] 0.0394% | caspase-3 activation [3] -0.651% | outcome [4] | outcome [5] | Potency [6] | Potency [7] | Potency [18] | outcome [8] | outcome [10] | outcome [11] | outcome [12] | Potency [13] | Potency [15] | Potency [16] | Potency [17]

CC/C(C)=N/O
inactive: caspase-3 activation [1] 0.891% | caspase-3 activation [2] -0.877% | caspase-3 activation [3] 1.42% | outcome [4] | Potency [6] | Potency [7] | Potency [18] | outcome [8] | outcome [9] | outcome [11] | outcome [12] | Potency [14] | Potency [15] | Potency [16] | Potency [17]
